From PubChem BioAssay
ARNT TACC3 PPI = disruptors of ARNT/TACC3 protein interaction, primary screen, biochemical, AlphaScreen, single concentration | AlphaScreen His-ARNT PAS-B/GST-TACC3 binding, luminescence; TACC3 fragment carries E629A point mutation | inhibition, % at 9.99 µM | hit rate 0.66% among 390,000 | AID 623870, 2012;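 active = mean inhibition of replicates at least 50% and at least half of replicates each reaching 50%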
PDI turbidity = inhibitors of human PDI, primary screen, biochemical, turbidity, single point, plate reader. PDI insulin aggregation turbidity, A650, 90 min. inhibition, % at 10 µM. hit rate 0.052% among 350,000;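 active = mean inhibition across replicates of 30% or more, whatever share of single replicates reach that level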
PglD DTNB = C. jejuni PglD acetyltransferase inhibitors, primary screen, biochemical, DTNB colorimetric, single point | AID 602405, 2012 | purified PglD enzyme, DTNB colorimetric CoA detection | hit rate 0.098% among 360,000 | UDP-N-acetylbacillosamine N-acetyltransferase PglD (Campylobacter jejuni) | inhibition, % at 12.5 µM; in the data active = inhibition above about 16%, passing the limit was not always enough
ERp5 block = inhibitors of ERp5-driven insulin aggregation, primary screen, biochemical, turbidity, absorbance 650 nm, single point; inhibition, % at 9.99 µM; hit rate 0.05% among 350,000; AID 651711, 2012; 90 min; Protein disulfide-isomerase A6 (Homo sapiens), Q15084;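 active = mean replicate inhibition above about 25%, with every replicate also reaching it, limit read from the data, passing the limit was not always enough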
Target sequence (Q15084 whole entry, looked up): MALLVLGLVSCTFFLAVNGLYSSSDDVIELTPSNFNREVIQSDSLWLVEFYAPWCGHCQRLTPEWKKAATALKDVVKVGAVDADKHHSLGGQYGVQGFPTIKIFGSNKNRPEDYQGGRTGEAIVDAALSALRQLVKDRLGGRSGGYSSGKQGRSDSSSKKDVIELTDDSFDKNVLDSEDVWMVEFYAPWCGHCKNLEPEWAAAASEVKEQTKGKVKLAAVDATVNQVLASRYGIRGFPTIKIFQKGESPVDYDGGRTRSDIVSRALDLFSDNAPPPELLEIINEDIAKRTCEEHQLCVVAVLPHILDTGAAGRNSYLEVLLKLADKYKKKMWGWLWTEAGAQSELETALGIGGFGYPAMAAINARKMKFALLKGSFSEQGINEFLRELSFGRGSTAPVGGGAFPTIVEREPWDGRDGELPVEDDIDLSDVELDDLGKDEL
ALR inh = inhibitors of human ALR sulfhydryl oxidase, primary screen, biochemical, H2O2 detection, HRP-luminol luminescence, single point | FAD-linked sulfhydryl oxidase ALR (Homo sapiens), P55789 | purified ALR, DTT oxidation | inhibition, % (no concentration beside the values) | hit rate 3.8% among 290,000;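 active = mean replicate inhibition above about 79%, with every replicate also reaching it, limit read from the data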
Target sequence (P55789 whole entry, looked up): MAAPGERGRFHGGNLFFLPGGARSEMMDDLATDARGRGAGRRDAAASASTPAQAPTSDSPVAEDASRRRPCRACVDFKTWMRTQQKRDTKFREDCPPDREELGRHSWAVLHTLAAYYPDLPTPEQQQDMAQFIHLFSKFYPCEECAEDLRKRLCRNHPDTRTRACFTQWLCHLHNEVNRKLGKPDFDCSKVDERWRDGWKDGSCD
CendR NRP1 mod = modulators of CendR peptide binding to NRP-1, primary screen, biochemical, fluorescence polarization, uHTS; FAM-RPARPAR peptide binding to NRP-1; hit rate 0.85% among 360,000; inhibition, % at 25 µM; AID 602438, 2012;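 active = inhibition or corrected inhibition above about 18%, plus a signal ratio from 0.5 to 1.5, limit read from the data, passing the limit was not always enough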
Numbers stand for hits; – = inactive; · = no result given. The sample as a whole holds a higher share of hits than the screen did.

SMILES | ARNT TACC3 PPI | PDI turbidity | PglD DTNB | ERp5 block | ALR inh | CendR NRP1 mod
CN1CCc2c(sc3nc(SCC(=O)NCc4ccco4)n(-c4ccccc4)c(=O)c23)C1 | – | – | – | – | – | –
C[C@H](NC(=O)[C@H]1N[C@H]2c3ccc(-c4cncnc4)c(=O)n3C[C@H]2[C@@H]1CO)c1ccccc1 | – | · | – | – | · | ·
Cc1noc(C)c1S(=O)(=O)Nc1ccc2c(c1)C(=O)N([C@@H](C)CO)C[C@H](C)[C@H](CN(C)C(=O)Nc1cccc3ccccc13)O2 | – | · | – | – | · | ·
CC1(c2nnc(-c3ccc(F)cc3)o2)CC(c2ccc(F)cc2)=NO1 (stereo unspecified) | – | – | – | · | – | 24
O=c1oc2ccccc2nc1/C=C(\O)c1ccc(Br)cc1 | – | – | – | · | – | –
C[C@@H]1CN([C@@H](C)CO)C(=O)c2cc(NC(=O)C3CCCCC3)ccc2O[C@@H](C)CCCCO[C@@H]1CN(C)S(=O)(=O)c1ccc(Cl)cc1 | – | · | – | – | · | ·
CN1c2cccc3cccc(c23)N(C)C1c1cccs1 | – | – | · | · | 90 | –
CC(=O)C1=C(O)C(=O)N(c2ccc(Br)cn2)C1c1cccc([N+](=O)[O-])c1 (stereo unspecified) | – | – | – | – | 89 | –
CC(=N)c1c(O)cc(C)oc1=O | – | – | – | – | · | 19
COc1ccc(-c2csc(N=C(N)N)n2)cc1 | – | – | · | – | 97.8 | –
COc1ccccc1CNCc1cc(Br)ccc1OC | – | – | · | – | – | –
O=C(CN1CCN(c2ccc(F)cc2)CC1)OCc1ccccc1 | – | – | – | · | 92 | –
COc1ccc(NC(=O)CSc2nc(O)cc(=O)n2-c2ccccc2)cc1 | – | – | – | – | 99 | –
CC(C)n1ncc2c(C(=O)Nc3ccc(S(C)(=O)=O)cc3)cc(C3CC3)nc21 | – | – | – | – | – | –
S=C(NCc1ccccn1)NN=Cc1ccccn1 | 58 | – | · | – | · | –
CS(=O)(=O)Nc1ccc2c(c1)[C@@H]1C[C@H](CC(=O)NCc3cccnc3)O[C@@H](CO)[C@@H]1O2 | – | · | – | – | · | ·
O=C(Nc1nnc(-c2ccccc2Cl)o1)c1cccnc1 | 54 | – | · | · | – | –
O=C(c1cc(Cl)ccc1F)N1CCCC(Nc2ccc3c(c2)OCCO3)C1 (stereo unspecified) | – | – | – | – | 97 | –
CC(NC(=O)C(=O)N1CCOCC1)C(c1cccs1)N1CCN(c2ccccc2)CC1 (stereo unspecified) | – | – | – | – | 98 | –
OC(CCc1ccncc1)COc1ccccc1 (stereo unspecified) | – | – | – | – | · | 20.5
CCn1c(C)cc(/C=C2/SC(=S)N(CC(=O)O)C2=O)c1C | – | – | · | – | 99 | –
COc1ccc(/C=C/C(=O)Nc2cccc(F)c2)cc1S(=O)(=O)N1CCOCC1 | – | – | – | – | – | 23
C[C@@H]1CN([C@@H](C)CO)C(=O)c2cc(C#CC3CC3)cnc2O[C@@H]1CN(C)S(C)(=O)=O | – | · | – | – | · | ·
CCCC(c1nnnn1Cc1ccco1)N1CCN(c2ccccc2)CC1 (stereo unspecified) | – | – | · | – | 88 | –
CCOC(=O)Cc1nnc(NC(=O)C(CC)Sc2nncn2C)s1 (stereo unspecified) | – | – | – | – | – | –
SMILES | ARNT TACC3 PPI | PDI turbidity | PglD DTNB | ERp5 block | ALR inh | CendR NRP1 mod
COC(=O)c1ccc(NC(=O)CSc2nc(=O)cc(N)n2-c2ccccc2)cc1 | – | – | · | – | 99 | –
Nc1c(N)c2ccccc2oc1=O | – | – | – | · | – | –
CCc1noc(C)c1C(=O)Nc1cc(Cl)ccc1N1CCCC1 | – | – | – | – | 98.6 | –
C[C@@H]1CN([C@@H](C)CO)C(=O)Cc2cc(NC(=O)C3CC3)ccc2O[C@@H]1CN(C)C(=O)Nc1ccc(C(F)(F)F)cc1 | – | · | – | – | · | ·
Cc1ccc(Nc2ccccc2)cc1 | – | – | – | · | – | –
CCCN(CCC)c1ccc(CC(=O)NC(C)Cc2ccccc2)cc1 (stereo unspecified) | – | – | · | – | 97.9 | –
CCn1c(N)c(C(=O)Nc2ccccc2C(=O)OC)sc1=S | · | – | · | · | – | –
CN(C)CCn1c(=O)n(-c2ccc(F)cc2)c(=O)c2c3c(sc21)CCCCC3 | – | – | · | – | – | 34.8
O=C(CSc1nnc(-c2cccnc2)o1)Nc1nccs1 | 50.3 | – | – | – | 99.3 | –
O=C(Nc1ccc(F)cc1)N1CCCCN2[C@H](C1)[C@H](c1ccc(-c3ccccc3F)cc1)[C@@H]2CO | – | · | – | – | · | ·
Cc1noc(C)c1S(=O)(=O)Nc1ccc2c(c1)C(=O)N([C@@H](C)CO)C[C@@H](C)[C@@H](CN(C)C(=O)CCC(F)(F)F)OCCCC[C@@H](C)O2 | – | · | – | – | · | ·
C[C@H](CO)N1C[C@H](C)[C@H](CN(C)S(=O)(=O)c2ccc(Cl)cc2)Oc2ccc(NC(=O)Cc3ccccc3)cc2CC1=O | – | · | – | – | · | ·
Cn1c(-c2ccccc2)cc(=O)cc1-c1ccccc1 | · | – | – | – | · | –
C[C@H]1CN([C@@H](C)CO)C(=O)Cc2cc(NC(=O)Nc3ccccc3)ccc2O[C@H]1CN(C)CC1CCCCC1 | – | · | – | – | · | ·
CCCC(=O)Nc1ccc2c(c1)OC[C@@H](C)N(C(=O)CN(C)C)C[C@H](C)[C@@H](OC)CN(C)C2=O | – | · | – | – | · | ·
CCOC(=O)[C@H]1[C@H]2COc3ccc(Cl)cc3[C@@H]2N2C(=O)c3ccc(Cl)cc3NC(=O)[C@@]12C | 15 | – | – | – | · | –
Nc1cccc(Nc2nc(OC(C(F)(F)F)C(F)(F)F)nc(OC(C(F)(F)F)C(F)(F)F)n2)c1 | – | – | · | · | – | –
Cc1cc(C(=O)N/N=C/c2ccc([N+](=O)[O-])s2)n[nH]1 | – | – | – | – | – | –
Cc1cc(F)ccc1NCc1ccccc1[N+](=O)[O-] | · | – | – | – | 98.7 | –
O=C(O)c1ccc(CSc2nnnn2-c2ccc(F)cc2)cc1 | – | – | · | – | – | –
Cn1c(SCC(=O)N/N=C/C=C\c2ccco2)nc2ccccc21 | – | – | – | · | 86 | –
COc1ccccc1N1CCN(CC(C)N(C(=O)C2CCCCC2)c2ccccn2)CC1 (stereo unspecified) | – | – | – | – | – | –
CCOc1cc(/C=N/Nc2nc(-c3cccs3)c(NC(C)=O)s2)ccc1O | – | – | · | – | 95 | –
COc1ccccc1CN1[C@H](C(=O)NCCc2ccncc2)[C@@H](CO)[C@@H]2Cn3c(cccc3=O)[C@@H]21 | – | · | – | – | · | ·
Cn1c(=O)[nH]c(=O)c2c1nc(Br)n2CCCSc1nc2ccccc2o1 | – | – | – | · | 98 | –
COc1cc(-c2nnc3sc(-c4ccco4)nn23)cc(OC)c1OC | – | – | – | – | 98.2 | –
COc1cccc(NC(=O)CSc2nc3c(sc4ccccc43)c(=O)n2CCCN2CCCC2)c1 | – | – | – | – | 97 | –
C[C@@H]1CN([C@@H](C)CO)C(=O)c2cc(NC(=O)CCC(F)(F)F)ccc2O[C@@H](C)CCCCO[C@H]1CN(C)Cc1ccc(C(=O)O)cc1 | – | · | – | – | · | ·
Oc1[nH]c2ccccc2c1C=NCC1CCCO1 (stereo unspecified) | – | – | – | · | 98.2 | –
